# Experimental data from the supplement of paper PMC10849652.
# About 8,800 targets were measured; listed, in parts, are those with a hit and a random draw of the rest. About 0.5% of all pairs of compound and target were hits. Values without a mark were called inactive.
# Experiments:
# Assay in all cases: log2 fold change, soluble protein after heating vs DMSO (PISA); higher = thermal stabilisation; K562 lysate, 10 uM; active = over 0.2 and 3.5 SD of the protein, either way, in both replicates (recomputed)
# [1] = compound: C#Cc1cccc(Nc2ncnc3cc(OCCOC)c(OCCOC)cc23)c1 [erlotinib]
# In short: (§1)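 Values give the log-two fold change in thermal stability against solvent controls, from duplicates. Crude K562 extract at 1 mg/mL protein, made by dounce homogenisation in PBS pH 7.4 with 1 mM MgCl2, was treated with 10 μM compound for 30 min. After 3 min heating across 48°C-58°C, aliquots were pooled, adjusted to 0.5% NP-40 at 4°C and centrifuged at 21,000xg for 90 min. The supernatant was measured by TMTpro 16plex LC-MS/MS with channel sums equalised.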
# [2] = compound: C/C(=N\NC(=O)C1=CC(=CC=C1)S(=O)(=O)N2CCOCC2)/C3=C(C=CC(=C3)Cl)O
# In short: as §1
# [3] = compound: C1=CC(=CC=C1C2=NC3=C(N2)C=C(C=C3)C(=O)N)OC4=CC=C(C=C4)Cl
# In short: as §1
# [4] = compound: C1=CC2=C(C=CC(=C2)/C=C\3/C(=O)NC(=NCC4=CC=CS4)S3)N=C1
# In short: as §1
# [5] = compound: C1=CC2=NC=CN=C2C=C1/C=C/3\C(=O)NC(=O)S3
# In short: as §1
# [6] = compound: C1=CC=C(C=C1)C2=NC(=C(N2)C3=CC=NC=C3)C4=CC(=C(C=C4)Cl)O
# In short: as §1
# [7] = compound: C1=CC=C2C(=C1)C3=NNC4=CC=CC(=C43)C2=O
# In short: as §1
# [8] = compound: C1CCN(C1)C(=O)NC2=CC=CC(=C2)NC3=NC=C(C(=N3)NCCC4=CN=CN4)Br
# In short: as §1
# [9] = compound: C1CN(CCC1(CC2=CC=C(C=C2)Cl)N)C3=NC=NC4=C3C=CN4
# In short: as §1
# [10] = compound: C1COCCN1CCN2C3=CC=CC=C3N=C2NC(=O)C4=CC(=CC=C4)[N+](=O)[O-] [IRAK-1-4 Inhibitor I]
# In short: as §1
# [11] = compound: C=CC(=O)N1CCC[C@@H](n2nc(-c3ccc(Oc4ccccc4)cc3)c3c(N)ncnc32)C1 [ibrutinib]
# In short: as §1
# [12] = compound: CC(=O)c1cnc2ccc(-c3cc(Cl)c(O)c(Cl)c3)nc2c1N[C@H]1CC[C@H](CN(C)C)CC1
# In short: as §1
# [13] = compound: CC(C)(C)Cn1c(N)nc2ccc(-c3[nH]c(C(C)(C)C)nc3-c3ccc(F)cc3)nc21 [ralimetinib]
# In short: as §1
# [14] = compound: CC(C)(O)CC(=O)NCCn1ccc2ncnc(Nc3ccc(Oc4cccc(C(F)(F)F)c4)c(Cl)c3)c21
# In short: as §1
# [15] = compound: CC(C)C1=C2N=C(C=C(N2N=C1)NCC3=CC=CC=C3)NCCCCCCN
# In short: as §1
# [16] = compound: CC1=C(C(CC(=O)N1)C2=CC=C(C=C2)C(F)(F)F)C(=O)NC3=C(C=C4C(=C3)C=NN4)F
# In short: as §1
# [17] = compound: CC1=C(C2=C(C=C1)C(=O)C3=CC=CC=C3N2CCCN)C
# In short: as §1
# [18] = compound: CC1=C(C=C(C=C1)NC(=O)C2=CC(=CC=C2)C(C)(C)C#N)NC3=CC4=C(C=C3)N=CN(C4=O)C
# In short: as §1
# [19] = compound: CC1=C(C=C(C=C1)NC(=O)C2=CC(=CC=C2)N(C)C)NC(=O)C3=CC=C(C=C3)O
# In short: as §1
# [20] = compound: CC1=CC=C(C=C1)SC2=C3C=C(SC3=CN=C2)C(=O)N
# In short: as §1
# Chain of UniProt Q8WYQ5 (Q8WYQ5 whole entry, looked up): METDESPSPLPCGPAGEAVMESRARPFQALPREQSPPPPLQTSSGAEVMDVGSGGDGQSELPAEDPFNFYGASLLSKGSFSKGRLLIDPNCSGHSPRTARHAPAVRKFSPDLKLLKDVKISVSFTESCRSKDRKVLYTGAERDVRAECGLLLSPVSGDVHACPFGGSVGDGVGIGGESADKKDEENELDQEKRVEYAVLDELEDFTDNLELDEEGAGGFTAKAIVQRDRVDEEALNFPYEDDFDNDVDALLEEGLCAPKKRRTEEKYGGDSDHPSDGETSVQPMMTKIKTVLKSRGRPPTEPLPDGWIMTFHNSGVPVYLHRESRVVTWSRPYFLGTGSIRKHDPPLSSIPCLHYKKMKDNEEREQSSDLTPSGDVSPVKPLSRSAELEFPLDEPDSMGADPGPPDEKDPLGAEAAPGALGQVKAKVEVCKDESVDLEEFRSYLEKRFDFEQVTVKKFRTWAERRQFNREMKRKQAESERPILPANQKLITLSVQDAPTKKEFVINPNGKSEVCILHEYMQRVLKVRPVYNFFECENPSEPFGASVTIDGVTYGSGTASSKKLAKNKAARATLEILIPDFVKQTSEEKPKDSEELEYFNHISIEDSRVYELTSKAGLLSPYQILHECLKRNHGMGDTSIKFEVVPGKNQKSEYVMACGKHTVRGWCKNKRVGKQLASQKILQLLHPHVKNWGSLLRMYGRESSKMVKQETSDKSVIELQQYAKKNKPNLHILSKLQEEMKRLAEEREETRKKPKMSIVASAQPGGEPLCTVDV
# Chain of UniProt P29373 (P29373 whole entry, looked up): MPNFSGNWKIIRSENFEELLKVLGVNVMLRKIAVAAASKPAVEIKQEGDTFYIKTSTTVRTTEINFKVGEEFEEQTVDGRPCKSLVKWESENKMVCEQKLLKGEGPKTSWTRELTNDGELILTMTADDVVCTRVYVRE
# Chain of UniProt O15247 (O15247 whole entry, looked up): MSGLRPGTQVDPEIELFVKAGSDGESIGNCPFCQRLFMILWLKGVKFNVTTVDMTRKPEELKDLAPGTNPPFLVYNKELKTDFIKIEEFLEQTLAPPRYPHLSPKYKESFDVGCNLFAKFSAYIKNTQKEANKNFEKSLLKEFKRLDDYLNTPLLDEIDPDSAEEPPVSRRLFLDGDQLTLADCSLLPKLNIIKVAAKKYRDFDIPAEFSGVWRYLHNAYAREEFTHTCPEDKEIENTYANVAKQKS
# Chain of UniProt Q9Y6M4 (Q9Y6M4 whole entry, looked up): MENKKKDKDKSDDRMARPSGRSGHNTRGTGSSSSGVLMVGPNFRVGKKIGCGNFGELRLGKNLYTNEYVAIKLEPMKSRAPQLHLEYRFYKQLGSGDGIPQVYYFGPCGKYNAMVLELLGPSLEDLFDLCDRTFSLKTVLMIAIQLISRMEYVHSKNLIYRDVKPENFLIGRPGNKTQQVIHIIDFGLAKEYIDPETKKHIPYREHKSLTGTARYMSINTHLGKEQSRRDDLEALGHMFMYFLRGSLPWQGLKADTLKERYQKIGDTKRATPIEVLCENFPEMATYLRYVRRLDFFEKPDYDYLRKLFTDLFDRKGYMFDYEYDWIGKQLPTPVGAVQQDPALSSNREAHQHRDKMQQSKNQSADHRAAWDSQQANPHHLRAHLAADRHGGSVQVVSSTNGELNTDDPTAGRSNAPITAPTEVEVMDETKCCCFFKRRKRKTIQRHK
# Chain of UniProt Q92989 (Q92989 whole entry, looked up): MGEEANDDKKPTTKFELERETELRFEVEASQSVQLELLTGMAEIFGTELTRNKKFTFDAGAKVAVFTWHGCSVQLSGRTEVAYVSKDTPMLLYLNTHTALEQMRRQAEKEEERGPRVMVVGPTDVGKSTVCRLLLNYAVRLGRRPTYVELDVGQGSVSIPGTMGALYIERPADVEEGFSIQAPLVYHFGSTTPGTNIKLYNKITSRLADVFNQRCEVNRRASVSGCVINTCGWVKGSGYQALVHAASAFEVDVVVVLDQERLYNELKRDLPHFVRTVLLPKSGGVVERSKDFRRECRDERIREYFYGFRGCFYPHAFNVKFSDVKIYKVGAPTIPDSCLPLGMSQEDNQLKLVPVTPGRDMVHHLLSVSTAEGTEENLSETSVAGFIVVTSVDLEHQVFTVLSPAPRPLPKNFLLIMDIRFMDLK
# Chain of UniProt Q9UBU7 (Q9UBU7 whole entry, looked up): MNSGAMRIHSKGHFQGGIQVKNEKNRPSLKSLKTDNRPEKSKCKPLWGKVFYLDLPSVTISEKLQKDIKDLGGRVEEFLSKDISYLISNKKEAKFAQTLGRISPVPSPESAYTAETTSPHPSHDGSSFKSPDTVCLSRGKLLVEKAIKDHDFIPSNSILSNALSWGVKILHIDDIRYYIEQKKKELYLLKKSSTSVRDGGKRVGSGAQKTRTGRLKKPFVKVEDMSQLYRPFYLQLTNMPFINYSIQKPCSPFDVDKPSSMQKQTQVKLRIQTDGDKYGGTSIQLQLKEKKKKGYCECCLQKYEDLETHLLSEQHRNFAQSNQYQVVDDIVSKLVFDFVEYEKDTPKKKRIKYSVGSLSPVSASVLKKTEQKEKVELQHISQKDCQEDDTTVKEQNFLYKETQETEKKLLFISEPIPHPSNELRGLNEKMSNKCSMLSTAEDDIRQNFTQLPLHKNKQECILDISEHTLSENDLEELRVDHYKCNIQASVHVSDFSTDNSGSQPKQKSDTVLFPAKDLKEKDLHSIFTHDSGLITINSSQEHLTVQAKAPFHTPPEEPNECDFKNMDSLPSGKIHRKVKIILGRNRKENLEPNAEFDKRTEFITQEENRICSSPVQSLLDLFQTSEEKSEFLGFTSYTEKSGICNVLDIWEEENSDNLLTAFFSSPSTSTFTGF
# Chain of UniProt Q96SQ9 (Q96SQ9 whole entry, looked up): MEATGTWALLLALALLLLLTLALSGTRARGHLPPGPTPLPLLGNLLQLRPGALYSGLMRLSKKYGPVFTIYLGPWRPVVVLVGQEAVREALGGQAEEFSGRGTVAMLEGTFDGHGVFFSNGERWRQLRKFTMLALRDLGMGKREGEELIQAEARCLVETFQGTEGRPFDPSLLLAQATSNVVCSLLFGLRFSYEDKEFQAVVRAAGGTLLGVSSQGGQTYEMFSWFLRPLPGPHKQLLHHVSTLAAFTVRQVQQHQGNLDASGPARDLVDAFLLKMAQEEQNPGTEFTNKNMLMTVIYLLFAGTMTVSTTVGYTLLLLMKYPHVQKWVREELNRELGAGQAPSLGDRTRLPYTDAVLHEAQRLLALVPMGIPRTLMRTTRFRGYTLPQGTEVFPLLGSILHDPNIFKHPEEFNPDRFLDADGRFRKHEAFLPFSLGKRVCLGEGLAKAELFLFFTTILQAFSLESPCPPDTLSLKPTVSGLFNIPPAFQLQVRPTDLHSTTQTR
# Chain of UniProt P09543 (P09543 whole entry, looked up): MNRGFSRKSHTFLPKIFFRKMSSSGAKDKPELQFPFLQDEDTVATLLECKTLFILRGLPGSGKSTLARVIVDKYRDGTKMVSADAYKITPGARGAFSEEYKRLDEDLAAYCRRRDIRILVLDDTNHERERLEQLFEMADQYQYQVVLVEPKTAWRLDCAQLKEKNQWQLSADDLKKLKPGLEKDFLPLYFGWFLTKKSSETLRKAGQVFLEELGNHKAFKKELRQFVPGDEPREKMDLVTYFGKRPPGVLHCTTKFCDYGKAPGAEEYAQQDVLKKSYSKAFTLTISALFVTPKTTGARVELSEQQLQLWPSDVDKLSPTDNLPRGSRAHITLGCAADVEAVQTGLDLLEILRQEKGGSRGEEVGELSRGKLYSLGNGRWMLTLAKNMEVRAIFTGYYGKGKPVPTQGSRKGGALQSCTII
# Chain of UniProt Q92564 (Q92564 whole entry, looked up): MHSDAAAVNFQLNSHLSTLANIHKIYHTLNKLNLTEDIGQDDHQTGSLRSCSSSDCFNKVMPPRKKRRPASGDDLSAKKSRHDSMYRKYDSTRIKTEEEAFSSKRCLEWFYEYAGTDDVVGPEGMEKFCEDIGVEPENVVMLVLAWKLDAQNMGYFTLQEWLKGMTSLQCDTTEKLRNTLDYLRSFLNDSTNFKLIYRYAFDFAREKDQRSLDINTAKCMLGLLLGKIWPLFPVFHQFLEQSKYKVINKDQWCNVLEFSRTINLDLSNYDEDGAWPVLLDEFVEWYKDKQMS
# Chain of UniProt Q6P3W2 (Q6P3W2 whole entry, looked up): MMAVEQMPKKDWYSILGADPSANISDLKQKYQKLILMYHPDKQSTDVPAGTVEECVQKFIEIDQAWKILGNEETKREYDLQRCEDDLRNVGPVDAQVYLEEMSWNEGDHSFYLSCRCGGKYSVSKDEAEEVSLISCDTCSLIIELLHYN
# Chain of UniProt Q5EBM0 (Q5EBM0 whole entry, looked up): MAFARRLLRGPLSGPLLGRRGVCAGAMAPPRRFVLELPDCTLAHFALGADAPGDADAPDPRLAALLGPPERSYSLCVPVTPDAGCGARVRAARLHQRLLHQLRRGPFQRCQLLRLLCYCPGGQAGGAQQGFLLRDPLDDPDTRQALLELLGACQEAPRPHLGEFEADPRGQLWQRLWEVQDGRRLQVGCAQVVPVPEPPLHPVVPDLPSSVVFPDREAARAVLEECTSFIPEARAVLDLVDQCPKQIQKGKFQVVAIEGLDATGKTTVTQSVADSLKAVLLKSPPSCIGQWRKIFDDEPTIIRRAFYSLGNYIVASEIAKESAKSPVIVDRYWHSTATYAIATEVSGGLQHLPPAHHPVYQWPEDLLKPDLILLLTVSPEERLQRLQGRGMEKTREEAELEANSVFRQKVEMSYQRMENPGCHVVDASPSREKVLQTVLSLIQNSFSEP
# Chain of UniProt O94760 (O94760 whole entry, looked up): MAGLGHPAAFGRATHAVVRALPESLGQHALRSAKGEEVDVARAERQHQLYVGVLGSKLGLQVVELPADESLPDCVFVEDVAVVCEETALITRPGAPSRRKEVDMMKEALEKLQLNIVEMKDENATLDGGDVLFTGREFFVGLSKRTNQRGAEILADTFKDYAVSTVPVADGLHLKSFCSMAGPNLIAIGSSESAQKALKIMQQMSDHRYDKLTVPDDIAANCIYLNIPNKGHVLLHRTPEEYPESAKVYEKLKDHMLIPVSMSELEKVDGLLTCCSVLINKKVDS
# Chain of UniProt P24311 (P24311 whole entry, looked up): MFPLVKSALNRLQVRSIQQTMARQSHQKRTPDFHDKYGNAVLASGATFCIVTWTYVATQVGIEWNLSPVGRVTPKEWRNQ
Target,log2 fold change [1],log2 fold change [2],log2 fold change [3],log2 fold change [4],log2 fold change [5],log2 fold change [6],log2 fold change [7],log2 fold change [8],log2 fold change [9],log2 fold change [10],log2 fold change [11],log2 fold change [12],log2 fold change [13],log2 fold change [14],log2 fold change [15],log2 fold change [16],log2 fold change [17],log2 fold change [18],log2 fold change [19],log2 fold change [20]
CRABP2 (UniProt P29373),0.026,-0.112,-0.017,-0.063,0.2,-0.042,-0.151,0.399 (active),0.309,-0.024,-0.039,0.061,0.097,-0.015,-0.002,0.176,-0.088,-0.028,0.082,-0.03
COG6 (UniProt Q9Y2V7),-0.059,0.153,-0.074,-0.07,-0.008,0.015,0.024,0.008,0.077,0.006,-0.003,0.005,0.016,-0.059,-0.028,-0.017,0.016,0.004,0.033,0.021
DGCR8 (UniProt Q8WYQ5),0.045,-0.026,0.019,0.023,-0.057,0.002,-0.011,-0.019,0,-0.038,0.031,-0.049,0.014,-0.014,0.015,0.02,-0.018,-0.219,0.071,-0.006
CNOT4 isoform 6 (UniProt O95628),-0.025,-0.016,0.005,0.017,0.009,-0.035,0.043,-0.032,-0.013,0.041,-0.004,0.021,0.033,-0.007,-0.003,0.049,0.037,-0.281 (active),-0.026,0.012
CNP (UniProt P09543),-0.005,-0.066,0.002,-0.012,-0.022,0.007,-0.004,-0.016,0,-0.002,0.024,0.01,0.028,0.019,0.022,0.042,0.038,-0.018,-0.015,0.01
CMPK2 (UniProt Q5EBM0),-0.019,0.07,0.006,-0.035,-0.016,0.004,-0.038,-0.03,0.031,0.024,0.012,0.045,-0.012,0.012,0.026,0.014,0.027,0.009,-0.018,-0.01
CSNK1G3 (UniProt Q9Y6M4),-0.115,-0.018,0.097,0.149,0.073,-0.043,0.234,0.018,0.079,0.022,-0.025,0.529 (active),0.003,-0.048,-0.038,-0.007,0.024,0.031,-0.066,0.132
DEF6 (UniProt Q9H4E7),0.02,0.07,-0.072,0.067,-0.104,0.016,-0.131,0.05,0,0.019,0.016,-0.007,0.098,-0.014,0.022,0.028,-0.024,-0.026,0.066,-0.001
CLIC2 (UniProt O15247),0.036,0.022,-0.005,-0.03,-0.014,-0.014,-0.014,0.019,0.015,0.006,–,-0.014,0.004,0.004,0.04,-0.01,0.018,0.005,0.006,0.001
COQ9 (UniProt O75208),-0.015,-0.075,-0.001,0.041,0.046,0,-0.029,-0.02,0.029,-0.011,0.104,0.023,0.015,-0.008,-0.036,0.017,0.007,-0.024,0.037,0
DDAH1 (UniProt O94760),0,-0.008,0.006,-0.027,–,-0.006,0.035,0.032,0.051,-0.016,–,-0.016,-0.037,-0.045,-0.001,–,-0.441 (active),0.137,-0.005,-0.04
DCUN1D4 isoform 3 (UniProt Q92564),-0.025,-0.118,0.068,-0.127,-0.063,-0.026,-0.053,-0.09,-0.113,0.005,0.064,0.078,-0.033,-0.057,0.018,-0.009,-0.078,-0.027,0.029,-0.059
COX7B (UniProt P24311),-0.024,0.026,0.009,-0.011,–,-0.003,0.022,-0.085,0.022,0.025,–,-0.016,0.014,-0.09,0.008,-0.046,-0.144,0.018,0.039,0.02
CLASP1 (UniProt Q7Z460),0.042,0.082,-0.029,-0.022,0.01,0.026,-0.041,-0.035,0.02,0.029,–,0.013,0.02,0.024,0.01,0.018,0.004,0.02,0.036,0.001
CNTN4 (UniProt Q8IWV2),0.053,0.063,0.138,-0.03,0.053,0.046,-0.203,-0.124,0.138,0.119,-0.043,-0.154,-0.286,-0.341,0.094,-0.077,–,0.312,-0.039,-0.141
CORO7 (UniProt P57737),-0.001,0.01,0.291,-0.089,–,-0.023,-0.047,-0.07,0.064,0.091,–,–,-0.039,0.06,-0.076,-0.202,0.067,-0.229,0.134,–
"CLUH, A0A494C0R8",0.077,-0.023,-0.041,0.02,0.225,0,-0.114,0.05,-0.063,0.008,–,0.138,0.053,-0.043,0.002,-0.128,0,0.016,-0.035,0.029
CLPTM1L (UniProt Q96KA5),-0.019,0.014,-0.143,-0.01,0.009,-0.052,-0.197,-0.059,0.091,-0.01,–,-0.011,0.041,-0.041,0.048,0.058,0.081,-0.024,0.039,-0.005
DBF4 (UniProt Q9UBU7),0.03,0.056,0.005,-0.033,-0.342 (active),0.098,-0.058,-0.068,-0.022,0.04,-0.06,–,-0.048,-0.017,-0.01,-0.062,-0.058,-0.012,-0.042,–
CLIP1 isoform 1 (UniProt P30622),-0.025,-0.026,0.019,-0.005,-0.018,0.005,0.002,0,-0.012,0.007,–,-0.005,0.004,0,-0.008,-0.01,-0.016,0.006,0.003,-0.004
CYP2S1 isoform 2 (UniProt Q96SQ9),-0.026,-0.291,-0.018,-0.096,–,0.07,-0.123,-0.198,0.08,-0.044,–,0.146,0.048,0,0.061,–,-0.084,-0.028,0.07,-0.229
DIAPH1 (UniProt H9KV28),-0.1,-0.013,-0.053,0.005,-0.04,-0.164,-0.024,0.031,-0.037,0.034,-0.063,0.024,-0.022,-0.106,-0.083,0.032,–,0.004,0.009,-0.03
CLP1 (UniProt Q92989),0.024,0.027,-0.011,-0.001,-0.045,-0.014,0.034,-0.024,-0.033,-0.045,–,0.062,0.006,0.003,0.012,0.023,0.001,-0.02,-0.037,0.01
DNAJC24 (UniProt Q6P3W2),0.034,-0.069,0.021,0.011,–,0.016,0.081,0.01,0.01,-0.055,–,-0.12,-0.052,0.113,-0.067,-0.048,0.064,0.031,0.047,0.064
